Potency and affinity values are given separately. Activity calls are given as the source filed them.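 How the source made its calls: active means polarization signal falls with dose and the fitted half-maximal concentration is at or below ten times the sample's top valid dose; inconclusive means flat curve at 30 to 70% inhibition, or poor fit; inactive means signal rises, flat within 30%, or potency beyond limit.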
The compounds below were run against Golgi-associated PDZ and coiled-coil motif-containing protein (Homo sapiens) (UniProt Q9HD26) (assay: CAL PDZ peptide-binding inhibitors, dose response, biochemical, fluorescence polarization, Cerulean-tagged CAL PDZ, cherry-picks (AID 504773)). Settings: 1 h; series mostly up to 50 µM.

outcome, inactive:
Cc1cc(SC2CCOC2=O)nc2ccccc12 (centres undefined)
Cc1ccc(CN2CCN(Cc3nc4ccccc4nc3C)CC2CCO)cc1 (centres undefined)
O=C(CN(Cc1ccccc1)S(=O)(=O)c1ccc(F)cc1)NCCC1=CCCCC1
CC1CCN(C(=O)COC(=O)c2cccs2)CC1
CCCCOc1ccc(C(=O)N2CCNC(=O)C2CC(=O)OC(C)C)cc1 (centres undefined)
Cc1ccc2nc(NC(=O)COC(=O)c3ccncc3)sc2c1
Cc1ccc(NC(=O)CN(C)C(=S)NC2CC2)cc1
O=C(NCc1ccccc1)C1CCCN(c2nc3ccsc3c(=O)s2)C1 (centres undefined)
O=[N+]([O-])c1ccc(N/N=C/c2cccnc2)cc1
Cc1ccc2nc3c(nc2c1)-c1ccccc1C3=O
Cn1c(CNC(=O)OC(C)(C)C)n[nH]c1=S
Brc1cccc(CNCC2CCCO2)c1 (centres undefined)
O=C(NC1CCCCCCC1)c1cc([N+](=O)[O-])ccc1Cl
COc1ccc(CN(C)C(C)C(=O)NC2CCCc3ccccc32)cc1 (centres undefined)
CC1CCC(NC(=O)C2CCN(c3cnccn3)CC2)CC1 (centres undefined)
Cc1ccc(Cl)c2c(N=Nc3ccccc3)c(O)[nH]c12
S=C(NCCc1ccccc1)N1CCn2cccc2C1c1cccnc1 (centres undefined)
Cc1c(Cl)c(C(F)(F)F)nn1CC(=O)NCc1ccco1
Cc1cc(Cl)c(Cl)cc1S(=O)(=O)NCCCn1ccnc1
